Tg IFNy HTS – T. gondii growth inhibition with IFN-gamma, primary screen, cell-based; Toxoplasma gondii growth in IFN-gamma-treated host cells; hits give low values; activity change, negative = inhibition, % (no concentration beside the values); 3.8% of 69,000 active; AID 1259416, 2018; in the data active = activity change below about -70%, passing the limit was not always enough;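 also: host cells are HeLa cells infected with Toxoplasma gondii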
Each line names hits and unclear results; the compound was inactive in the other large screens; ! = not confirmed by another sample. The sample as a whole holds a higher share of hits than the screen did.

CC(C)(C)NC(=O)CCN1CCOCC1	none
CCCCc1ccc(C(=O)N2CCn3nc(C(=O)N4CCOCC4)cc3C2)nc1	none
O=C(CC1CC2(CCN(C(=O)c3ccco3)CC2)Oc2ccccc21)NC1CC1 (centres undefined)	none
CC(C)(C)c1cc(C(F)(F)F)nc(SCCCNC(=O)CCc2ccccc2)n1	Tg IFNy HTS -74
COCCN1C(=O)CO[C@H]2CN(c3cc(C(F)(F)F)ncn3)C[C@@H]21	none
Cc1c(-c2ccccc2)n(CC(O)CN)c2ccccc12 (centres undefined)	none
Cc1ccc(S(=O)(=O)Nc2ccc3c(c2)C(=O)N([C@@H](C)CO)C[C@@H](C)[C@H](CN(C)S(=O)(=O)c2cccs2)OCCCC[C@H](C)O3)cc1	none
COc1ccc(-c2nc(Cn3cnc4onc(C)c4c3=O)c(C)o2)cc1OC	none
C[C@@H]1CN([C@@H](C)CO)C(=O)CCCn2nncc2CO[C@H]1CN(C)C(=O)c1cc(-c2ccccc2)on1	none
CCC(C(=O)N(C)Cc1cc(C)no1)n1cc(C(C)=O)c2ccccc21 (centres undefined)	none
CCCN(C[C@H]1N[C@H](CO)[C@@H]1c1ccccc1)C(=O)COC	none
CC(C)c1ocnc1-c1nc(CC2CCN(C)CC2)no1	none
CN1CCN(c2ncnc3ccc(-c4cccc(-c5ccn[nH]5)c4)cc23)CC1	Tg IFNy HTS -79.2
CCN(CC)c1nc(Nc2ccc(OC)cc2)nc(Nc2ccc(OC)cc2)n1	Tg IFNy HTS -97
CCCCS(=O)(=O)N1CCC2(COCc3c(C)nc(N(C)C)nc32)C1 (centres undefined)	none
COc1ccc(-c2nc(C)c(CCNS(=O)(=O)c3ccc4c(c3)OCCO4)s2)cc1OC	none
O=C(NCCc1ccccc1)c1ccccc1Cl	none
CO[C@H](CN(C)Cc1cc(F)ccc1F)[C@@H](C)CN(C(=O)Nc1ccc(C(F)(F)F)cc1)[C@H](C)CO	none
CN(C)S(=O)(=O)N1CC[C@@]2(C[C@H](OCCN3CCCC3)CO2)C1	none
O=C(c1sc2cc(Cl)ccc2c1Cl)N1c2ccccc2Sc2ccccc21	Tg IFNy HTS -80
Cc1noc(C)c1CN1CCO[C@@H]2[C@H]1CC[C@H]2Oc1ncccc1F	none
O=C(c1ccncc1)N1CCC(n2nnc3cccnc32)CC1	none
CCc1nc(CC)n(Cc2nc(-c3cccs3)no2)n1	none
CC1=C(C(=O)N2CCN(c3ccc(F)cc3)CC2)C2(CCN(S(C)(=O)=O)CC2)OC1=O	none
CCOc1cc(C(=O)Nc2ccc3c(c2)CCC(=O)N3)cc(OCC)c1OCC	none
CCOc1cc(C(=O)Nc2ccc(Cl)c(-c3nc4ccccc4[nH]3)c2)cc(OCC)c1OCC	Tg IFNy HTS -76
CCOC(=O)c1ccc(NC(=O)N2CCC3(CC2)c2cccn2-c2ccc(C)cc2N3CC)cc1	none
O=C(CCc1ccccc1)Nc1ccccc1C(F)(F)F	none
Cc1ccc(C)c(-c2coc(-c3ccc(NC(=O)C(C)(C)C)cc3)n2)c1	none
CC(O)c1cccc(-c2cc(NC3CCNCC3)nc3[nH]ccc23)n1 (centres undefined)	Tg IFNy HTS -93
C#CCN1C(C)=C(C(=O)OC)C(c2cccc([N+](=O)[O-])c2)C(C(=O)OCC)=C1C (centres undefined)	none
S=C(Nc1ccccc1)N1CCN(c2nc(-c3ccc(Cl)cc3)cs2)CC1	none
O=S(=O)(Oc1ccc(Cl)cc1)c1csc(C(F)(F)F)c1-c1ccccc1	none
COc1ccc(S(=O)(=O)N(C)C[C@@H]2OCCCC[C@H](C)Oc3ccc(NC(=O)Cc4ccccc4)cc3C(=O)N([C@@H](C)CO)C[C@H]2C)cc1	Tg IFNy HTS -125
CCCC(C)c1nnc(NC(=O)c2cnc(-c3ccccn3)nc2)s1 (centres undefined)	none
CCCCCCCCCCCCCCCCn1cc[n+](Cc2ccccc2)c1C	Tg IFNy HTS -79.0
CCn1c(Cc2ccc(OC)cc2)nnc1SC(C)c1nc2ccccc2c(=O)[nH]1 (centres undefined)	none
COc1ccc2c3c(n(C)c2c1)[C@@H](CO)N(C)CC31CCN(C(=O)CN2CCOCC2)CC1	none
CCN1c2ccccc2-n2cccc2C12CCN(C(=O)Nc1cccc(Cl)c1C)CC2	none
C[C@H]1CN([C@@H](C)CO)C(=O)CCCn2nncc2CO[C@@H]1CN(C)C(=O)Nc1ccccc1C(F)(F)F	Tg IFNy HTS -96
O=C(CCSc1ccccn1)c1ccc(Cl)cc1	none
CCOc1ccccc1-c1nc(Cn2nnc(C(=O)Nc3ccc(Cl)cc3)c2C)c(C)o1	none
Cc1cc(CC(C)CC(C)(C)C)n(O)c(=O)c1 (centres undefined)	none
CCN1C(=O)CCc2cc(NS(=O)(=O)c3ccc(C(F)(F)F)cc3)ccc21	Tg IFNy HTS -103
C[C@@H]1CN([C@@H](C)CO)C(=O)CCCn2nncc2CO[C@@H]1CN(C)C(=O)NC1CCCC1	none
COc1cc2nccc(Oc3ccc(NC(=O)C4(C(=O)Nc5ccc(F)cc5)CC4)cc3)c2cc1OC	Tg IFNy HTS -90.8
CN1C(=O)c2cc(NC(=O)c3cccc(F)c3)ccc2OC[C@H]2O[C@@H](CC(=O)NCC3CCCCC3)CC[C@H]21	Tg IFNy HTS -77!
COc1ccc(-c2nc(CN(c3ccccc3OC)S(=O)(=O)c3ccc(OC)cc3)c(C)o2)cc1	none
C[C@@H]1CN([C@H](C)CO)C(=O)c2cccc(NC(=O)C3CCOCC3)c2O[C@@H]1CN(C)C(=O)Nc1cccc2ccccc12	none
Cc1ccc(NC(=O)CCNC(=O)c2sc(C(C)C)nc2C)c(C)c1	none
Cc1ccc2nc3sc(C#N)c(N)c3cc2c1	none
Cc1cccc(NC(=O)C(=O)NCCc2csc(-c3ccc(Cl)cc3)n2)c1C	none
Cc1noc(-c2cc(=O)n(CC(=O)Nc3ccccc3Cl)c3ccccc23)n1	none
CCc1nn(-c2ccccc2)c(NC(=O)c2ccc(C)[nH]c2=O)c1C	none
Cc1ccc(S(=O)(=O)NCc2ccccc2)cc1	none
CCCN1C(=O)CCc2cc(NS(=O)(=O)c3ccc(Cl)c(Cl)c3)ccc21	none
CC(C)CN1C(=O)CCc2cc(NS(=O)(=O)c3ccc(F)c(F)c3)ccc21	none
Cc1ccc2c(c1)cc(S(=O)(=O)c1ccccc1)c(=O)n2CC(=O)NC1CCCC1	none
CC(NC(=O)Cc1ccc2c(c1)CCCO2)c1cc(=O)[nH]c(N2CCN(C)CC2)n1 (centres undefined)	none
C[C@@H]1CN([C@@H](C)CO)S(=O)(=O)c2ccc(C#Cc3ccccc3F)cc2O[C@H]1CN(C)C(=O)Cc1cccnc1	Tg IFNy HTS -90.3
CN(Cc1ccccc1)Cc1cc(C(=O)NCC2(O)CCCCC2)no1	none
Cc1ccc2c(c1)cc(C(=O)NCCc1nc3cc(C)c(C)cc3[nH]1)n2C	none
CN[C@H](CC(=O)O)C(=O)O	none
CCOC1C2CCC1N(C(=O)c1cccc3c1OCCO3)CCO2 (centres undefined)	none
COCC(NC(=O)CCN1CCCCO1)c1ccnn1C (centres undefined)	none
CCN(C(=O)c1cnc(NC)nc1)C1CCN(C)CC1	none
Cc1ccc(C)c(OCC(=O)NCCNC(=O)c2cccnc2)c1C	none
CCn1ncnc1CN(Cc1ccsc1)CC1CCCO1 (centres undefined)	none
Cc1ccc(NC(=O)c2sc(N)c(C#N)c2C)c(C)c1	none

Bioassay records deposited in PubChem by Broad Institute.
